# B1: unnamed (peptide)
# chain: AVPPPPPPPPLPESL
# Target: AgAbp1
# Experiment: SPOT peptide array binding signal intensity (averaged, normalized) (arbitrary units (background-subtracted, floor 0; scale differs between SH3 domains)); higher = stronger binding of the SH3 domain to the peptide
# Summary of the method: (§1)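 GST-SH3 fusions from four yeast species, purified on glutathione Sepharose, were incubated at 10 μg/ml overnight at 4°C on membranes of synthetic 15-mer peptides in which cysteines were replaced with serines. Binding signal is the normalized, background-subtracted spot intensity averaged over replicates, in domain-specific arbitrary units.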
row,Binder,SPOT peptide array binding signal intensity
1,B1,8.5

# Target: AgBbc1
# Experiment: as above
# Summary of the method: as §1
row,Binder,SPOT peptide array binding signal intensity
1,B1,0.5

# Target: AgBem1-D1
# Experiment: as above
# Summary of the method: as §1
row,Binder,SPOT peptide array binding signal intensity
1,B1,≤ 0

# Target: AgBzz1-D1
# Experiment: as above
# Summary of the method: as §1
row,Binder,SPOT peptide array binding signal intensity
1,B1,1

# Target: AgBzz1-D2
# Experiment: as above
# Summary of the method: as §1
row,Binder,SPOT peptide array binding signal intensity
1,B1,5.5

# Target: AgCyk3
# Experiment: as above
# Summary of the method: as §1
row,Binder,SPOT peptide array binding signal intensity
1,B1,≤ 0

# Target: AgFus1
# Experiment: as above
# Summary of the method: as §1
row,Binder,SPOT peptide array binding signal intensity
1,B1,2

# Target: AgHof1
# Experiment: as above
# Summary of the method: as §1
row,Binder,SPOT peptide array binding signal intensity
1,B1,182

# Target: AgHse1
# Experiment: as above
# Summary of the method: as §1
row,Binder,SPOT peptide array binding signal intensity
1,B1,26

# Target: AgLsb1
# Experiment: as above
# Summary of the method: as §1
row,Binder,SPOT peptide array binding signal intensity
1,B1,0.5

# Target: AgLsb4
# Experiment: as above
# Summary of the method: as §1
row,Binder,SPOT peptide array binding signal intensity
1,B1,3

# Target: AgMyo5
# Experiment: as above
# Summary of the method: as §1
row,Binder,SPOT peptide array binding signal intensity
1,B1,188

# Target: AgNbp2
# Experiment: as above
# Summary of the method: as §1
row,Binder,SPOT peptide array binding signal intensity
1,B1,18

# Target: AgRvs167
# Experiment: as above
# Summary of the method: as §1
row,Binder,SPOT peptide array binding signal intensity
1,B1,0.667

# Target: AgSho1
# Experiment: as above
# Summary of the method: as §1
row,Binder,SPOT peptide array binding signal intensity
1,B1,1

# Target: AgSla1-D1-D2
# Experiment: as above
# Summary of the method: as §1
row,Binder,SPOT peptide array binding signal intensity
1,B1,≤ 0

# Target: AgSla1-D3
# Experiment: as above
# Summary of the method: as §1
row,Binder,SPOT peptide array binding signal intensity
1,B1,2

# Target: CaAbp1-D1
# Experiment: as above
# Summary of the method: as §1
row,Binder,SPOT peptide array binding signal intensity
1,B1,1

# Target: CaAbp1-D2
# Experiment: as above
# Summary of the method: as §1
row,Binder,SPOT peptide array binding signal intensity
1,B1,1

# Target: CaBbc1
# Experiment: as above
# Summary of the method: as §1
row,Binder,SPOT peptide array binding signal intensity
1,B1,≤ 0

# Target: CaBem1-D1
# Experiment: as above
# Summary of the method: as §1
row,Binder,SPOT peptide array binding signal intensity
1,B1,1

# Target: CaBzz1-D1
# Experiment: as above
# Summary of the method: as §1
row,Binder,SPOT peptide array binding signal intensity
1,B1,951

# Target: CaBzz1-D2
# Experiment: as above
# Summary of the method: as §1
row,Binder,SPOT peptide array binding signal intensity
1,B1,158

# Target: CaCyk3
# Experiment: as above
# Summary of the method: as §1
row,Binder,SPOT peptide array binding signal intensity
1,B1,≤ 0

# Target: CaFus1
# Experiment: as above
# Summary of the method: as §1
row,Binder,SPOT peptide array binding signal intensity
1,B1,2

# Target: CaHof1
# Experiment: as above
# Summary of the method: as §1
row,Binder,SPOT peptide array binding signal intensity
1,B1,0.5

# Target: CaHse1
# Experiment: as above
# Summary of the method: as §1
row,Binder,SPOT peptide array binding signal intensity
1,B1,4.75

# Target: CaLsb1
# Experiment: as above
# Summary of the method: as §1
row,Binder,SPOT peptide array binding signal intensity
1,B1,0.5

# Target: CaLsb4
# Experiment: as above
# Summary of the method: as §1
row,Binder,SPOT peptide array binding signal intensity
1,B1,≤ 0

# Target: CaMyo5
# Experiment: as above
# Summary of the method: as §1
row,Binder,SPOT peptide array binding signal intensity
1,B1,29

# Target: CaNbp2
# Experiment: as above
# Summary of the method: as §1
row,Binder,SPOT peptide array binding signal intensity
1,B1,23.5

# Target: CaRvs167
# Experiment: as above
# Summary of the method: as §1
row,Binder,SPOT peptide array binding signal intensity
1,B1,3.67

# Target: CaRvs167-3
# Experiment: as above
# Summary of the method: as §1
row,Binder,SPOT peptide array binding signal intensity
1,B1,1.5

# Target: CaSho1
# Experiment: as above
# Summary of the method: as §1
row,Binder,SPOT peptide array binding signal intensity
1,B1,4.5

# Target: CaSla1-D1-D2
# Experiment: as above
# Summary of the method: as §1
row,Binder,SPOT peptide array binding signal intensity
1,B1,≤ 0

# Target: CaSla1-D3
# Experiment: as above
# Summary of the method: as §1
row,Binder,SPOT peptide array binding signal intensity
1,B1,≤ 0

# Target: ScAbp1
# Experiment: as above
# Summary of the method: as §1
row,Binder,SPOT peptide array binding signal intensity
1,B1,≤ 0

# Target: ScBbc1
# Experiment: as above
# Summary of the method: as §1
row,Binder,SPOT peptide array binding signal intensity
1,B1,≤ 0

# Target: ScBem1-D1
# Experiment: as above
# Summary of the method: as §1
row,Binder,SPOT peptide array binding signal intensity
1,B1,≤ 0

# Target: ScBzz1-D1
# Experiment: as above
# Summary of the method: as §1
row,Binder,SPOT peptide array binding signal intensity
1,B1,13

# Target: ScBzz1-D2
# Experiment: as above
# Summary of the method: as §1
row,Binder,SPOT peptide array binding signal intensity
1,B1,≤ 0

# Target: ScCyk3
# Experiment: as above
# Summary of the method: as §1
row,Binder,SPOT peptide array binding signal intensity
1,B1,1

# Target: ScFus1
# Experiment: as above
# Summary of the method: as §1
row,Binder,SPOT peptide array binding signal intensity
1,B1,≤ 0

# Target: ScHof1
# Experiment: as above
# Summary of the method: as §1
row,Binder,SPOT peptide array binding signal intensity
1,B1,13.5

# Target: ScHse1
# Experiment: as above
# Summary of the method: as §1
row,Binder,SPOT peptide array binding signal intensity
1,B1,34

# Target: ScLsb1
# Experiment: as above
# Summary of the method: as §1
row,Binder,SPOT peptide array binding signal intensity
1,B1,≤ 0

# Target: ScLsb2
# Experiment: as above
# Summary of the method: as §1
row,Binder,SPOT peptide array binding signal intensity
1,B1,≤ 0

# Target: ScLsb3
# Experiment: as above
# Summary of the method: as §1
row,Binder,SPOT peptide array binding signal intensity
1,B1,≤ 0

# Target: ScLsb4
# Experiment: as above
# Summary of the method: as §1
row,Binder,SPOT peptide array binding signal intensity
1,B1,≤ 0

# Target: ScMyo3
# Experiment: as above
# Summary of the method: as §1
row,Binder,SPOT peptide array binding signal intensity
1,B1,1190

# Target: ScMyo5
# Experiment: as above
# Summary of the method: as §1
row,Binder,SPOT peptide array binding signal intensity
1,B1,712

# Target: ScNbp2
# Experiment: as above
# Summary of the method: as §1
row,Binder,SPOT peptide array binding signal intensity
1,B1,22

# Target: ScPex13
# Experiment: as above
# Summary of the method: as §1
row,Binder,SPOT peptide array binding signal intensity
1,B1,538

# Target: ScRvs167
# Experiment: as above
# Summary of the method: as §1
row,Binder,SPOT peptide array binding signal intensity
1,B1,2.33

# Target: ScSho1
# Experiment: as above
# Summary of the method: as §1
row,Binder,SPOT peptide array binding signal intensity
1,B1,≤ 0

# Target: ScSla1-D1-D2
# Experiment: as above
# Summary of the method: as §1
row,Binder,SPOT peptide array binding signal intensity
1,B1,≤ 0

# Target: ScSla1-D3
# Experiment: as above
# Summary of the method: as §1
row,Binder,SPOT peptide array binding signal intensity
1,B1,1.25

# Target: SpAbp1-D1
# Experiment: as above
# Summary of the method: as §1
row,Binder,SPOT peptide array binding signal intensity
1,B1,6

# Target: SpBbc1
# Experiment: as above
# Summary of the method: as §1
row,Binder,SPOT peptide array binding signal intensity
1,B1,3

# Target: SpBzz1-D1
# Experiment: as above
# Summary of the method: as §1
row,Binder,SPOT peptide array binding signal intensity
1,B1,3120

# Target: SpBzz1-D2
# Experiment: as above
# Summary of the method: as §1
row,Binder,SPOT peptide array binding signal intensity
1,B1,4.25

# Target: SpCyk3
# Experiment: as above
# Summary of the method: as §1
row,Binder,SPOT peptide array binding signal intensity
1,B1,≤ 0

# Target: SpHof1
# Experiment: as above
# Summary of the method: as §1
row,Binder,SPOT peptide array binding signal intensity
1,B1,≤ 0

# Target: SpHof1-2
# Experiment: as above
# Summary of the method: as §1
row,Binder,SPOT peptide array binding signal intensity
1,B1,≤ 0

# Target: SpHof1-3
# Experiment: as above
# Summary of the method: as §1
row,Binder,SPOT peptide array binding signal intensity
1,B1,≤ 0

# Target: SpHse1
# Experiment: as above
# Summary of the method: as §1
row,Binder,SPOT peptide array binding signal intensity
1,B1,10.5

# Target: SpLsb1
# Experiment: as above
# Summary of the method: as §1
row,Binder,SPOT peptide array binding signal intensity
1,B1,4.75

# Target: SpLsb4
# Experiment: as above
# Summary of the method: as §1
row,Binder,SPOT peptide array binding signal intensity
1,B1,27

# Target: SpMyo1
# Experiment: as above
# Summary of the method: as §1
row,Binder,SPOT peptide array binding signal intensity
1,B1,980

# Target: SpNbp2
# Experiment: as above
# Summary of the method: as §1
row,Binder,SPOT peptide array binding signal intensity
1,B1,16

# Target: SpPex13
# Experiment: as above
# Summary of the method: as §1
row,Binder,SPOT peptide array binding signal intensity
1,B1,≤ 0

# Target: SpRvs167
# Experiment: as above
# Summary of the method: as §1
row,Binder,SPOT peptide array binding signal intensity
1,B1,64.7

# Target: SpSla1-D1-D2
# Experiment: as above
# Summary of the method: as §1
row,Binder,SPOT peptide array binding signal intensity
1,B1,1

# Target: SpSla1-D3
# Experiment: as above
# Summary of the method: as §1
row,Binder,SPOT peptide array binding signal intensity
1,B1,≤ 0

# — the supplement of paper PMC4466140
